Source: PubChem BioAssay AID602143 (Vanderbilt Specialized Chemistry Center, 2011)
Activity calls are given as the source filed them. No stated cut-off is given here; in the data, active means remaining activity below about 50%; inactive means the rest.

molecular target: Phospholipase D2 (Homo sapiens) (UniProt O14939); experiment: cellular phospholipase D2 activity inhibition – cell-based, HEK293, single concentration (AID 602143); details: HEK293 cellular PLD2 activity, percent of control; stronger effect = lower value;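 further: tested at 200 nM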
Sequence (O14939 whole entry, looked up): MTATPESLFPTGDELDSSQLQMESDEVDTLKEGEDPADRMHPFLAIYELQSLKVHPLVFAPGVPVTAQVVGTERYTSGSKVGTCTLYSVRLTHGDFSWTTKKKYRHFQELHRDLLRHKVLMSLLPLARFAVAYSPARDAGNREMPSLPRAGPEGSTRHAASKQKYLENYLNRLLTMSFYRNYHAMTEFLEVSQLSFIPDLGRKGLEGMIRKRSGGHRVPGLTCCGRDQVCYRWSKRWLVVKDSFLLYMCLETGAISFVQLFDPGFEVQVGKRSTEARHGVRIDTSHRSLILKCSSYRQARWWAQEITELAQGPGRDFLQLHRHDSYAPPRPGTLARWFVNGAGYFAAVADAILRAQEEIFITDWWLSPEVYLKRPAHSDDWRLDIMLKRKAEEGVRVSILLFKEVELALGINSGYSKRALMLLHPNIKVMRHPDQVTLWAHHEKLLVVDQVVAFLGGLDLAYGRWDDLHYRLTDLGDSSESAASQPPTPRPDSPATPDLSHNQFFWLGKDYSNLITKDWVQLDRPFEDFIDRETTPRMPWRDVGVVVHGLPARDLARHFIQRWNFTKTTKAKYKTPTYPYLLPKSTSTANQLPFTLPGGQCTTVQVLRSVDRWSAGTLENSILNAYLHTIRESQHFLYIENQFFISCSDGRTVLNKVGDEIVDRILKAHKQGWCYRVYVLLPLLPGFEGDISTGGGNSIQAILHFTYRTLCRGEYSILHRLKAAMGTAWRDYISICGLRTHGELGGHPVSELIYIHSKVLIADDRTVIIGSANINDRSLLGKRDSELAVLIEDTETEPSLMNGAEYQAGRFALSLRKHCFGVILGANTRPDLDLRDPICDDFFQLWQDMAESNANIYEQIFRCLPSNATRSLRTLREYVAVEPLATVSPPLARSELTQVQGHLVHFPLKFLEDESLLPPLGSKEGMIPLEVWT
Sequence (O14939 whole entry, looked up): as above

Compound	remaining activity
O=C(NCCN1CCC2(CC1)C(=O)NCN2c1cccc(Cl)c1)c1ccc(F)cc1	65.4% (inactive)
O=C(NCCN1CCC2(CC1)C(=O)NCN2c1ccccc1)c1ncc(F)cc1F	52.8% (inactive)
O=C(NCCN1CCC2(CC1)C(=O)NCN2c1cccc(F)c1)C12CC3CC(CC(C3)C1)C2	87.1% (inactive)
O=C(NCCN1CCC2(CC1)C(=O)NCN2c1cccc(F)c1)C1CCCCC1	91% (inactive)
O=C(c1cnc2ccccc2c1)N1CCCC1CN1CCC(n2c(=O)[nH]c3ccccc32)CC1 (stereo not given)	54.2% (inactive)
O=C(NCCN1CCC2(CC1)C(=O)NCN2c1ccc(Cl)cc1)c1cc2cc(F)ccc2[nH]1	57% (inactive)
CC(C)[C@@H](CN1CCC2(CC1)C(=O)NCN2c1ccccc1)NC(=O)c1ccc2ccccc2c1	80.9% (inactive)
C[C@@H](CN1CCC2(CC1)C(=O)NCN2c1ccc(F)c(F)c1)NC(=O)c1ccc(Cl)cc1	14.9% (active)
O=C(CCc1ccc(F)cc1)NCCN1CCC2(CC1)C(=O)NCN2c1ccccc1	102% (inactive)
C[C@H](CN1CCC2(CC1)C(=O)NCN2c1ccccc1)NC(=O)c1ccc(F)cc1	81.7% (inactive)
O=C(NCCN1CCC2(CC1)C(=O)NCN2c1cccc(F)c1)c1cc(C(F)(F)F)ccc1C(F)(F)F	87.9% (inactive)
O=C(NCCN1CCC2(CC1)C(=O)NCN2c1ccccc1)c1cnc2ccccc2c1	56.6% (inactive)
O=C(c1c(F)cccc1F)N(CCN1CCC2(CC1)C(=O)NCN2c1cccc(F)c1)C(=O)c1c(F)cccc1F	88.1% (inactive)
O=C(Cc1ccccc1Br)NCCN1CCC2(CC1)C(=O)NCN2c1cccc(F)c1	117% (inactive)
O=C(NCCN1CCC2(CC1)C(=O)NCN2c1ccccc1)c1ccc2cc(F)ccc2c1	68.8% (inactive)
Cc1cccc(C(=O)N[C@@H](C)CN2CCC3(CC2)C(=O)NCN3c2ccccc2)c1	83.2% (inactive)
O=C(NCCN1CCC2(CC1)C(=O)NCN2c1ccccc1)c1cccc(Cl)n1	52.9% (inactive)
O=C(NCCN1CCC2(CC1)C(=O)NCN2c1ccc(Br)cc1)c1ccc2ccccc2c1	52% (inactive)

Compound	remaining activity
C[C@@H](CN1CCC2(CC1)C(=O)N(Cc1ccccc1)c1ccccc12)NC(=O)c1ccc2ccccc2c1	71.6% (inactive)
O=C(NCCN1CCC2(CC1)C(=O)NCN2c1cccc(F)c1)c1ccc(F)nc1	85.7% (inactive)
Cc1ccc(C(=O)NCCN2CCC3(CC2)C(=O)NCN3c2ccccc2)c(O)c1	85% (inactive)
O=C(NCCN1CCC2(CC1)C(=O)NCN2c1ccccc1)c1cc(=O)c2cc(Br)ccc2o1	122% (inactive)
COc1cc(OC)cc(C(=O)NCCN2CCC3(CC2)C(=O)NCN3c2cccc(F)c2)c1	84.7% (inactive)
O=C(NCCN1CCC2(CC1)C(=O)Oc1ccccc12)c1cnc2ccccc2c1	57.4% (inactive)
O=C(NCCN1CCC2(CC1)C(=O)NCN2c1ccc(F)c(F)c1)c1ccc(F)cc1	49.6% (active)
CC(C)[C@@H](CN1CCC2(CC1)C(=O)NCN2c1ccccc1)NC(=O)c1cc2cc(F)ccc2[nH]1	57.1% (inactive)
O=C(NCCN1CCC2(CC1)C(=O)NCN2c1ccccc1)c1ncccc1F	82.2% (inactive)
C[C@@H](CN1CCC2(CC1)C(=O)NCN2c1ccc(F)c(F)c1)NC(=O)c1cc2ccccc2[nH]1	0% (active)
O=C(COCc1ccccc1)NCCN1CCC2(CC1)C(=O)NCN2c1cccc(F)c1	86.7% (inactive)
O=C1c2ccccc2C(=O)N1CCN1CCC2(CC1)C(=O)NCN2c1ccccc1	86.5% (inactive)
O=C(c1ccc2ccccc2c1)N1CC(N2CCC3(CC2)C(=O)NCN3c2ccccc2)C1	72.6% (inactive)
O=C(N[C@@H](Cc1ccccc1)CN1CCC2(CC1)C(=O)NCN2c1ccccc1)c1ccc(F)c(F)c1	102% (inactive)
O=C(NCCN1CCC2(CC1)C(=O)NCN2c1cccc(F)c1)c1ccc(OC(F)(F)F)cc1	78% (inactive)
C[C@H](CN1CCC2(CC1)C(=O)NCN2c1ccccc1)NC(=O)c1cc(Br)c(Br)o1	85.7% (inactive)
COc1cccc(C(=O)NCCN2CCC3(CC2)C(=O)NCN3c2ccccc2)n1	60.7% (inactive)
